Holding throughout (experiment): DAPPL (digital affinity profiling via proximity ligation, sequencing); 10 mM Tris-HCl pH 7.5, 50 mM NaCl, 1 mM DTT, 4% glycerol, room temperature, 30 min; GST-TFs on glutathione beads, 16-mer random dsDNA library, 0.1% formaldehyde crosslink after washing; high values mean tight binding
Assay [1] addresses T1, FLI1 (Homo sapiens, UniProt Q01543 1-452).
T1 sequence: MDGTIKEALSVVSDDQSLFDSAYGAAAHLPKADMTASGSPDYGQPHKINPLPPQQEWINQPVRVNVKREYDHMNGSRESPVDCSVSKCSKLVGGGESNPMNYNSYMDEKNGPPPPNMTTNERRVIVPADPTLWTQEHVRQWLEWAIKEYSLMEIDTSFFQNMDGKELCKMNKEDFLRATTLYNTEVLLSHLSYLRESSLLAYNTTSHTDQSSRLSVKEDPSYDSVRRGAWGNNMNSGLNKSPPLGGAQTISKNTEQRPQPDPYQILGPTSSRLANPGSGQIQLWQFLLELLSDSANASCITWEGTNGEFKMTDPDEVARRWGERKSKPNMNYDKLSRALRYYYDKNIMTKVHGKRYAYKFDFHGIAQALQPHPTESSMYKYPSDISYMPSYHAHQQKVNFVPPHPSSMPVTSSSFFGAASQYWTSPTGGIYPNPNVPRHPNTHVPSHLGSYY
Particulars: protein: recombinant; tags: N-terminal GST; dsDNA, one strand shown. Summed up:
(§1)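 Pools of DNA-barcoded human transcription factors, expressed in yeast as GST fusions on glutathione beads and combined with a tag-only sample, were incubated with 200 nmole of a 16-mer random double-stranded DNA library. Incubation took 30 min at room temperature in Tris/NaCl/DTT/glycerol buffer and was followed by washing, 0.1% formaldehyde crosslinking, proximity ligation (BsaI/T4 ligase, 1 h, 37 °C), PCR amplification and sequencing on an Illumina NextSeq500. Binding signal is the ratio of a hexamer's read frequency for a factor to its frequency for the tag-only sample.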

Assay [2] addresses T2, ELK1 (Homo sapiens, UniProt P19419 1-428).
T2 sequence: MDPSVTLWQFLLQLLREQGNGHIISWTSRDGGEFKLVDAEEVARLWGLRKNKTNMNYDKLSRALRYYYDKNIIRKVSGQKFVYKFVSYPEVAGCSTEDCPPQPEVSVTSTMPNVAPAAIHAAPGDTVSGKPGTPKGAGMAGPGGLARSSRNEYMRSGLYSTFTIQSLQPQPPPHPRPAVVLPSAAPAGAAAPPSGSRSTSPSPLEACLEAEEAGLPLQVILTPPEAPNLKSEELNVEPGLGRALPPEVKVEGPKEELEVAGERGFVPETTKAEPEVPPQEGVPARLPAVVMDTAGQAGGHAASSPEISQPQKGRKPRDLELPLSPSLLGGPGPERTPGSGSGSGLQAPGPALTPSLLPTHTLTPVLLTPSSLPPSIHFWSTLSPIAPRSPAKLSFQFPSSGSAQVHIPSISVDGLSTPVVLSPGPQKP
Particulars: protein: recombinant; tags: N-terminal GST; dsDNA, one strand shown. The gist of the method:
as §1

The target in assay [3] is T3, GABPA (Homo sapiens, UniProt Q06546 1-454).
T3 sequence: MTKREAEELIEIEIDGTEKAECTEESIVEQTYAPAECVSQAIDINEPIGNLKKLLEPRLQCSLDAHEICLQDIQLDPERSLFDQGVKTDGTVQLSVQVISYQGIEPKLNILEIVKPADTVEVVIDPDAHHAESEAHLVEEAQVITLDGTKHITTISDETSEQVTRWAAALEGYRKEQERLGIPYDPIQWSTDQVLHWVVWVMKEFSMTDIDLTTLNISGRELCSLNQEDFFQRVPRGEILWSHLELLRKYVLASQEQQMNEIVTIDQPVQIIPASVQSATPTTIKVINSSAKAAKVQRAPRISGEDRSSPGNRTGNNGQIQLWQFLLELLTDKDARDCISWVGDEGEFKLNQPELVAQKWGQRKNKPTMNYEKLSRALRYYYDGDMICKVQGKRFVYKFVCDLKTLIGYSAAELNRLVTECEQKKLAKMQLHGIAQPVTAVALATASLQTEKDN
Particulars: protein: recombinant; tags: N-terminal GST; dsDNA, one strand shown. Summed up:
as §1

Assay [4] addresses ELF1 (Homo sapiens, UniProt P32519 1-619). Particulars: protein: recombinant; tags: N-terminal GST; dsDNA, one strand shown. The gist of the method: as §1
The target in assay [5] is T4, EHF (Homo sapiens, UniProt Q9NZC4 1-300).
T4 sequence: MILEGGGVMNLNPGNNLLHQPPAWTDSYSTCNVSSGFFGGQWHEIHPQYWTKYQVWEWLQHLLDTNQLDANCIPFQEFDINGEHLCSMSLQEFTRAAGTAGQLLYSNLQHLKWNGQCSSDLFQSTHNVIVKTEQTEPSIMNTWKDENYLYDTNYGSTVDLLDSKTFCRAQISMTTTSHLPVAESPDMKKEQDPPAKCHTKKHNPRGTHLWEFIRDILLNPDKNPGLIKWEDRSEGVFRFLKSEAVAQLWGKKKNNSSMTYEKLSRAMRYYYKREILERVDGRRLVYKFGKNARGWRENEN
Particulars: protein: recombinant; tags: N-terminal GST; dsDNA, one strand shown. Summed up:
as §1

Assay [6] has as its target SPI1 (Homo sapiens, UniProt P17947 1-270). Particulars: protein: recombinant; tags: N-terminal GST; dsDNA, one strand shown. The gist of the method: as §1
Assay [7] deals with SPIB (Homo sapiens, UniProt Q01892 1-262). Particulars: protein: recombinant; tags: N-terminal GST; dsDNA, one strand shown. The gist of the method: as §1
Assay [8] deals with T5, ELK3 (Homo sapiens, UniProt P41970 1-407).
T5 sequence: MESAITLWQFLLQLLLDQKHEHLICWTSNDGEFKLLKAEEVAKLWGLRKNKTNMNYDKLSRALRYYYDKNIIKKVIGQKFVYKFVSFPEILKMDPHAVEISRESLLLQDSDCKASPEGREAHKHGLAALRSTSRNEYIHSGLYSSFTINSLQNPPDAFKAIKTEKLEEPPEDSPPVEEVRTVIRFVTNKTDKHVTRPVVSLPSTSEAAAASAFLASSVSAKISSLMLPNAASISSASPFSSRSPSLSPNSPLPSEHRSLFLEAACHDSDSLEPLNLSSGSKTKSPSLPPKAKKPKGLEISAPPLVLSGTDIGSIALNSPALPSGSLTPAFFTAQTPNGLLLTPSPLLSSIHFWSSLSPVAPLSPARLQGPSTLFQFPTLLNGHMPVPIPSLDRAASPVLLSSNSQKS
Particulars: protein: recombinant; tags: N-terminal GST; dsDNA, one strand shown. The gist of the method: as §1

Assay [9] deals with T6, FEV (Homo sapiens, UniProt Q99581 1-238).
T6 sequence: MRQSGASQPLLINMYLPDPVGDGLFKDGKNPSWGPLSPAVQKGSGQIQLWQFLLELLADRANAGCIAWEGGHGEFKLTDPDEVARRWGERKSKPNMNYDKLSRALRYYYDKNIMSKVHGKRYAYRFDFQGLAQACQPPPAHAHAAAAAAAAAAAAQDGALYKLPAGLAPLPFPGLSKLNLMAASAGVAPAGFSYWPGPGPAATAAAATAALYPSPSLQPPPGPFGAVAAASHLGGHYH
Particulars: protein: recombinant; tags: N-terminal GST; dsDNA, one strand shown. The gist of the method:
as §1

Assay [10] deals with ETV5 (Homo sapiens, UniProt P41161 1-510). Particulars: protein: recombinant; tags: N-terminal GST; dsDNA, one strand shown. Summed up:
as §1

The target in assay [11] is HSF1 (Homo sapiens, UniProt Q00613 1-529). Particulars: protein: recombinant; tags: N-terminal GST; chain copies: 3; dsDNA, one strand shown. The gist of the method: as §1
Assay [12] deals with T7, SPIC (Homo sapiens, UniProt Q8N5J4 1-248).
T7 sequence: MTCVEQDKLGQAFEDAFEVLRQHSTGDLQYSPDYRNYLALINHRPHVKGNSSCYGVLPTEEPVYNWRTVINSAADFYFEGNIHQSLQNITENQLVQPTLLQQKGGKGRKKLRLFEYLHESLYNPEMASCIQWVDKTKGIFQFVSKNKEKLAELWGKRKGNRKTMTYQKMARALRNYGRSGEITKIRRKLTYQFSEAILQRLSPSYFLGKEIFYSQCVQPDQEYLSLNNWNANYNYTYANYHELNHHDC
Particulars: protein: recombinant; tags: N-terminal GST; dsDNA, one strand shown. Summed up: as §1

Assay [13] addresses ELF4 (Homo sapiens, UniProt Q99607 1-663). Particulars: protein: recombinant; tags: N-terminal GST; dsDNA, one strand shown. Summed up: as §1
In assay [14] the target is T8, ELK4 (Homo sapiens, UniProt P28324-2 1-405).
T8 sequence: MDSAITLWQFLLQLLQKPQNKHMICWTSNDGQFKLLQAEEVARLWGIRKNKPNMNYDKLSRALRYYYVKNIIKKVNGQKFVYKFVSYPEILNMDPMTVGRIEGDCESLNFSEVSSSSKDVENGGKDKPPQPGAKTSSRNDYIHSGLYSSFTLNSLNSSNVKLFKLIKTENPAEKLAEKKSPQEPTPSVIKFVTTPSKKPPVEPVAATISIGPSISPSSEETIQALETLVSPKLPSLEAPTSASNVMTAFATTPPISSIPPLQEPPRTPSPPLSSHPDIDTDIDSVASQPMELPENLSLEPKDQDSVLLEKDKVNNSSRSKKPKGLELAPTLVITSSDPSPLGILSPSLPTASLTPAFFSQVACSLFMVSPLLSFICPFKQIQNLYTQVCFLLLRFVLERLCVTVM
Particulars: protein: recombinant; tags: N-terminal GST; dsDNA, one strand shown. Summed up:
as §1

Assay [15] addresses T9, ETV2 (Homo sapiens, UniProt O00321 1-342).
T9 sequence: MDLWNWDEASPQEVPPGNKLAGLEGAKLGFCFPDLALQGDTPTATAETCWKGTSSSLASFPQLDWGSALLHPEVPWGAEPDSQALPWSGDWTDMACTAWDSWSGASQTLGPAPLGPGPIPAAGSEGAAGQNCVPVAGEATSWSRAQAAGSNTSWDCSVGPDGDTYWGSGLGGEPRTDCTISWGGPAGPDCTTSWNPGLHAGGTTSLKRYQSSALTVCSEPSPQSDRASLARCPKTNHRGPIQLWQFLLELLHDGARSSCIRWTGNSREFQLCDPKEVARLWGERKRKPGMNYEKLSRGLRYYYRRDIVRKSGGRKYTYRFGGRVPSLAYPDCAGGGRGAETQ
Particulars: protein: recombinant; tags: N-terminal GST; dsDNA, one strand shown. The gist of the method:
as §1

The target of assay [16] is T10, ELF3 (Homo sapiens, UniProt P78545 1-371).
T10 sequence: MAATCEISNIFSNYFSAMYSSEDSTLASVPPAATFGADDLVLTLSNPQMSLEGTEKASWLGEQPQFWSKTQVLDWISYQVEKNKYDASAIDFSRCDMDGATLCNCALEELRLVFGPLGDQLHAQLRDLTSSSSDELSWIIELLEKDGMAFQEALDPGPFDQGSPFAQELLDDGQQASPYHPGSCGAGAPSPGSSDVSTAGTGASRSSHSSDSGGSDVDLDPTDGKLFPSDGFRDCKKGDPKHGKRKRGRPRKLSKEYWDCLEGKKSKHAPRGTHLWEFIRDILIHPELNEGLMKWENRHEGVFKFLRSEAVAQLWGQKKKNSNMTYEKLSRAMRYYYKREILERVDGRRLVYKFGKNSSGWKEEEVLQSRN
Particulars: protein: recombinant; tags: N-terminal GST; dsDNA, one strand shown. Summed up:
as §1

The target of assay [17] is CRX (Homo sapiens, UniProt O43186 1-299). Particulars: protein: recombinant; tags: N-terminal GST; dsDNA, one strand shown. The gist of the method:
as §1

Assay [18] deals with ETV1 (Homo sapiens, UniProt P50549 1-477). Particulars: protein: recombinant; tags: N-terminal GST; dsDNA, one strand shown. The gist of the method: as §1
Chain of ETV1 (P50549 whole entry): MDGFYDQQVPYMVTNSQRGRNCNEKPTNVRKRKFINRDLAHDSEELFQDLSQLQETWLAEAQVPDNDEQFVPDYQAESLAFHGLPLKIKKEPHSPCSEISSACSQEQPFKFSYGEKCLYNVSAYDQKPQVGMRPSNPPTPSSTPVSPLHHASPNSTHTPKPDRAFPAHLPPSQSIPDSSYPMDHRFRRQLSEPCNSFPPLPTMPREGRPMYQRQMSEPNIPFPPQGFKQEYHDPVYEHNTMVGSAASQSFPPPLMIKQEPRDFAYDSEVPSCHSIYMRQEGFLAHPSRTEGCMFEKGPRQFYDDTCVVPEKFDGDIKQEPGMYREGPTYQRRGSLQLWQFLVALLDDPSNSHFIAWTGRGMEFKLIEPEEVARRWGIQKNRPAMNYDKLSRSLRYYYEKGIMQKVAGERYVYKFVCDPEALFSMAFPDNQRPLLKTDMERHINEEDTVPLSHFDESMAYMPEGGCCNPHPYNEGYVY

Chain of ETV5 (P41161 whole entry): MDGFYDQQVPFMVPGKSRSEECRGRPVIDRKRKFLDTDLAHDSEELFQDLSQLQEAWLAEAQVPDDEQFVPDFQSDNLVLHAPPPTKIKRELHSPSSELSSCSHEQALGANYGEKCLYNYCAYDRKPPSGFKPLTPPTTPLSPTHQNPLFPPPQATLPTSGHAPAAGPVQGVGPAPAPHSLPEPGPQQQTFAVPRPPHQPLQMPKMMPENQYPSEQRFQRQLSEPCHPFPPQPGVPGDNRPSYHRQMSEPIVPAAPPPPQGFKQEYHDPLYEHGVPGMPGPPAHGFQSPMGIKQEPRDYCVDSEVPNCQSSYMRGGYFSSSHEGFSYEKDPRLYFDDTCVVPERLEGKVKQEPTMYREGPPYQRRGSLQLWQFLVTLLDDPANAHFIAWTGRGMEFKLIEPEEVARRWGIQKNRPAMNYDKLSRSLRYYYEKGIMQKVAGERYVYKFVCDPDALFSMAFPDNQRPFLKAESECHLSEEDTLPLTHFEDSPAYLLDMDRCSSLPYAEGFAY
Chain of CRX (O43186 whole entry): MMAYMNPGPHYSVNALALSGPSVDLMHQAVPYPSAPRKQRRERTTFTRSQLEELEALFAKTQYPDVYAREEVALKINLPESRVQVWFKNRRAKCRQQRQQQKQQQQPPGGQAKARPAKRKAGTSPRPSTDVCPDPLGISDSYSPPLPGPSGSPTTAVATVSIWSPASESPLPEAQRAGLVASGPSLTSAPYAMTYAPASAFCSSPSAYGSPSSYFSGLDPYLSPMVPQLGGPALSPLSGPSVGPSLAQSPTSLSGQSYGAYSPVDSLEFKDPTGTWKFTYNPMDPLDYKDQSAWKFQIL
Chain of ELF1 (P32519 whole entry): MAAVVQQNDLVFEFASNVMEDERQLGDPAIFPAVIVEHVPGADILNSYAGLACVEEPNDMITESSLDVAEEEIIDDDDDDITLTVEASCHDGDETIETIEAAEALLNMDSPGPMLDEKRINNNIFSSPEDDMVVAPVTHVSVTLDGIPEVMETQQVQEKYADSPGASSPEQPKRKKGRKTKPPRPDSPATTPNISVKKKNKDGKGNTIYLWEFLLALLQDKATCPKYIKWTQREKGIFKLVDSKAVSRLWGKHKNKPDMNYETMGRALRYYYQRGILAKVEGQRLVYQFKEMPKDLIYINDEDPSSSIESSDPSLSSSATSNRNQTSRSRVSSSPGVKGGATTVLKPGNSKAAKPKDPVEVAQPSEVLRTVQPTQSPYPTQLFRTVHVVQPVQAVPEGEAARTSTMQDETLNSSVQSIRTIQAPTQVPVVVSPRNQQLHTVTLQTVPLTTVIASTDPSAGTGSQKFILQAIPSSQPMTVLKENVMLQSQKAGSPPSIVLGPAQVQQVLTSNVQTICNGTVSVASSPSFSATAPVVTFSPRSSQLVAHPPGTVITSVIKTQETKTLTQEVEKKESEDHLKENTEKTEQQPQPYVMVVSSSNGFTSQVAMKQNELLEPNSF
Chain of SPIB (Q01892 whole entry): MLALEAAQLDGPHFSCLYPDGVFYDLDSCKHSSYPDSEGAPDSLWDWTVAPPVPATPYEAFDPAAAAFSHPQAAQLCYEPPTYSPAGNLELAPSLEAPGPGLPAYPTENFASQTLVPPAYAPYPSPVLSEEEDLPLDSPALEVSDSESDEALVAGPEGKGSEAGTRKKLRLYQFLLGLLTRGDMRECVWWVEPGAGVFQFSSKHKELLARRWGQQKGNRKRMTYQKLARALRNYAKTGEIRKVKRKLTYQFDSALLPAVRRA
Chain of HSF1 (Q00613 whole entry): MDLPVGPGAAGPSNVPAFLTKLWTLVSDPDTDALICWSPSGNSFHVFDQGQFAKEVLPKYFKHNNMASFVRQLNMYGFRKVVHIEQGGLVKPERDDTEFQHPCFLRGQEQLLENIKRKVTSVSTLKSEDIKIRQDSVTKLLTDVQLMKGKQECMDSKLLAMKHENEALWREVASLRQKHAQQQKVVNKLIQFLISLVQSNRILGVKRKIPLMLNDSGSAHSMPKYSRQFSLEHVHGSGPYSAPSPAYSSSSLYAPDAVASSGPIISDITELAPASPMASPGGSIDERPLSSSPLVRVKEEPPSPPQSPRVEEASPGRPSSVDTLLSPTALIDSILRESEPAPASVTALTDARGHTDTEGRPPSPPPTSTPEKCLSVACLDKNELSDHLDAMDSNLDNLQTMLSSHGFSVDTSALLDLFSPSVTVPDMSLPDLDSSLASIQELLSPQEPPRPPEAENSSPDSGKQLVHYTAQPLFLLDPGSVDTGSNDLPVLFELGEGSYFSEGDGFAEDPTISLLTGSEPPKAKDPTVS
Chain of ELF4 (Q99607 whole entry): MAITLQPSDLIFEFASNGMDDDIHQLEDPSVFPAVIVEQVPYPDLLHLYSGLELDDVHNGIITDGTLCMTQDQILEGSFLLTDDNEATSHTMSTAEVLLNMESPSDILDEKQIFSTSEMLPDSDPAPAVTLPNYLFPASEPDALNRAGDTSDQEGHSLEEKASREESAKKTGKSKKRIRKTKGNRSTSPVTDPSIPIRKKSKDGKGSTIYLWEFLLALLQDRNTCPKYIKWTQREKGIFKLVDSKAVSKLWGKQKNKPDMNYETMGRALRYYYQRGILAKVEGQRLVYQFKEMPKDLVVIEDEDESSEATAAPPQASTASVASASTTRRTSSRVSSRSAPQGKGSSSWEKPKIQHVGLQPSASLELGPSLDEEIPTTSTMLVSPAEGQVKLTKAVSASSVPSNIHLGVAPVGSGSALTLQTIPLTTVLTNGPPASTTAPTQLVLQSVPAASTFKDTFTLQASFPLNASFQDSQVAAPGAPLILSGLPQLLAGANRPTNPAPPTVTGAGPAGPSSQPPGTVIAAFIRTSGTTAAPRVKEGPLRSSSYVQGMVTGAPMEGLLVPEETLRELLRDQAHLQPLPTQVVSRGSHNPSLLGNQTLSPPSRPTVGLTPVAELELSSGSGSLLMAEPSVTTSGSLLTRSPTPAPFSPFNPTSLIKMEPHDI

On to ACCGAA, for which the binding signal was 1.09 fold enrichment (6-mer frequency, TF over GST control) in [1]; 1.04 fold enrichment (6-mer frequency, TF over GST control) in [2]; 1.05 fold enrichment (6-mer frequency, TF over GST control) in [3]; 1.11 fold enrichment (6-mer frequency, TF over GST control) in assay [4]; 1 fold enrichment (6-mer frequency, TF over GST control) in assay [5]; 1.06 fold enrichment (6-mer frequency, TF over GST control) in assay [6]. The binding signal in [7] was 1.01 fold enrichment (6-mer frequency, TF over GST control); in [8], 1.01 fold enrichment (6-mer frequency, TF over GST control); in assay [9] it was 1.05 fold enrichment (6-mer frequency, TF over GST control); in assay [10], 1.06 fold enrichment (6-mer frequency, TF over GST control); in [11], 1.25 fold enrichment (6-mer frequency, TF over GST control); in assay [12] it was 1.12 fold enrichment (6-mer frequency, TF over GST control). For the same sequence, the binding signal in assay [13] is 1.03 fold enrichment (6-mer frequency, TF over GST control); in [14], 1.06 fold enrichment (6-mer frequency, TF over GST control); in assay [15], 1.19 fold enrichment (6-mer frequency, TF over GST control); in assay [16] it was 1.11 fold enrichment (6-mer frequency, TF over GST control); in [17], 1.08 fold enrichment (6-mer frequency, TF over GST control); in [18], 1.05 fold enrichment (6-mer frequency, TF over GST control).

The values are drawn from PMC7862700, “An all-to-all approach to the identification of sequence-specific readers for epigenetic DNA modifications on cytosine”.
